Source: PubChem BioAssay (NCI)
Compounds without any hit were thinned out: in the full panel of roughly 83,000, 20% have a hit.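 Assay: single dose, 48 h. Readout: percent growth (0 = no net growth; negative = cell death). Active: <10.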 Unmarked numbers belong to inactive results. Active and inactive are the calls of the source.

Assays:
Test in all cases: NCI-60 one-dose screen, 48 h (100 = growth as untreated, 0 = no growth, -100 = all killed)
[1] = tested on: SR leukemia; details: 10 µM
[2] = tested on: RPMI-8226 leukemia; details: 10 µM
[3] = tested on: OVCAR-8 ovarian; details: 10 µM
[4] = tested on: OVCAR-5 ovarian; details: 10 µM
[5] = tested on: OVCAR-4 ovarian; details: 10 µM
[6] = tested on: SK-OV-3 ovarian; details: 10 µM
[7] = tested on: IGROV1 ovarian; details: 10 µM
[8] = tested on: OVCAR-3 ovarian; details: 10 µM
[9] = tested on: HS 578T breast; details: 10 µM
[10] = tested on: NCI/ADR-RES ovarian; details: 10 µM
[11] = tested on: T-47D breast; details: 10 µM
[12] = tested on: MDA-MB-435 melanoma; details: 10 µM
[13] = tested on: SW-620 colon; details: 10 µM
[14] = tested on: MCF7 breast
[15] = tested on: HCT-116 colon; details: 10 µM
[16] = tested on: HCC-2998 colon; details: 10 µM
[17] = tested on: KM12 colon; details: 10 µM
[18] = tested on: BT-549 breast; details: 10 µM

SMILES | growth [1] [%] | growth [2] [%] | growth [3] [%] | growth [4] [%] | growth [5] [%] | growth [6] [%] | growth [7] | growth [8] [%] | growth [9] [%] | growth [10] [%] | growth [11] [%] | growth [12] | growth [13] [%] | growth ([14]; 10 µM unless noted) [%] | growth [15] [%] | growth [16] [%] | growth [17] [%] | growth [18] [%] | growth ([14]; 10 µM) [%] | growth ([14]; 100 µM)
CCCCCCCCCCC(C)Br (stereo unspecified) | 93.8 | 101 | 108 | 104 | 109 | 98.3 | 106% | 108 | 116 | 105 | 99.2 | 99.6% | 106 | 98.4 | 100 | 91 | 107 |  |  | 
COS(=O)(=O)c1ccc(Br)cc1 | 135 | 111 | 98.6 | 93.4 | 107 | 104 | 118% | 101 | 114 | 93.7 | 93.9 | 110% |  | 97.3 | 93.9 | 99.8 | 91.7 | 113 |  | 
O=C(O)[C@@H]1[C@H]2C[C@H]3c4[nH]c5ccccc5c4CCN3C[C@@H]2CC[C@@H]1O | 115 | 111 | 87.6 | 105 | 103 | 115 | 114% | 111 | 102 | 112 | 114 | 113% | 100 | 103 | 92.6 | 135 | 113 |  |  | 
Cc1ccc(C(=O)c2ccccc2)c(C)c1 | 127 | 98 | 109 | 95.3 | 103 | 99.2 | 101% | 112 | 113 | 99.7 | 96.4 | 118% |  | 101 | 94.8 |  | 107 | 99.6 |  | 
C=C1CC/C=C(\C)C(=O)C[C@@H]2[C@@H]1CC2(C)C | 95.7 | 68.3 | 98.1 | 108 | 110 | 101 | 11.4% | 96.7 | 122 | 115 | 94.6 | 115% | 119 |  | 99.9 | 98.1 | 109 |  | 101 | -72% (active)
COc1cc(C(N)=O)cc(OC)c1OC | 93.3 | 106 | 98.1 | 98.1 | 110 | 111 | 108% | 117 | 106 | 101 | 110 | 116% | 109 | 105 | 105 | 105 | 107 |  |  | 
CCCCNC1(C#N)CCN(Cc2ccccc2)CC1 | 115 | 99.2 | 96.4 | 88.9 | 103 | 97.1 | 91.9% | 132 | 101 | 88.3 | 17.8 | 97.5% | 102 | 102 | 98 | 86.9 | 144 |  |  | 
CC1C(=O)c2ccccc2CC1C(=O)O (stereo unspecified) | 95.8 | 110 | 97 | 103 | 108 | 108 | 100% | 129 | 119 | 102 | 102 | 108% |  | 99.3 | 110 | 89.7 | 123 | 105 |  | 
OC(c1ccccn1)C(O)c1ccccn1 (stereo unspecified) | 98.7 | 108 | 102 | 90.7 | 107 | 103 | 97.9% | 113 | 111 | 111 | 109 | 115% |  | 101 | 106 |  | 109 | 106 |  | 
CCCCOC(=O)c1ccc(C(C)C)cc1 | 102 | 110 | 106 | 102 | 102 | 90.4 | 100% | 106 | 108 | 97.3 | 88.7 | 103% | 111 | 94.9 | 85.4 | 107 | 104 |  |  | 
c1ncc2[nH]cnc2n1 | 100 | 91.9 | 95.6 | 96.7 | 110 | 90.8 | 92% | 110 | 114 | 104 | 94.5 | 108% | 96.7 | 93.5 | 92.4 | 93.7 | 105 |  |  | 
CC1=CC(C)(C)NC(=S)N1c1ccc(S(=O)(=O)O)c2cccc(S(=O)(=O)O)c12 | 109 | 113 | 114 | 105 | 117 | 115 | 95.9% | 99.9 | 92.8 | 110 | 106 | 106% | 95.2 | 108 | 107 | 108 | 94.6 |  |  | 
O=C(Nc1cc(-c2ccccc2)[nH]n1)c1ccc(Cl)cc1 | 47.7 | 36.6 | 84.3 | 80.7 | 71 | 62.7 | 3.1% (active) | 80.5 | 80.6 | 85 | 74.1 | 86.4% |  | 87.6 | 72.3 | 100 | 48.6 | 83.5 |  | 
COC(=O)c1ccc(C(C)C)cc1 | 103 | 99.9 | 106 | 103 | 103 | 83.4 | 105% | 103 | 119 | 103 | 82.3 | 99.8% | 113 | 93.1 | 85.1 | 101 | 103 |  |  | 
C/C(=N\O)C1(O)CCCCC1 | 94.3 | 100 | 94.1 | 103 | 110 | 98.1 | 97.9% | 94.7 | 62.5 | 110 | 72.7 | 108% |  | 50.7 | 101 | 109 | 94.6 | 102 |  | 
O=[N+]([O-])c1ccc(Cl)c(S(=O)(=O)O)c1 | 89.2 | 100 | 104 | 105 | 111 | 110 | 123% | 106 | 104 | 108 | 103 | 117% | 107 | 98.4 | 104 | 102 | 105 |  |  | 
Cc1nc2ccccc2c2nnc(SCC(=O)N(Cc3ccccc3)c3ccccc3)n12 | 67.6 | 78.8 | 100 | 95 | 91.7 | 93.8 | 71.6% | 93.4 | 93.9 | 96.1 | 76.4 | 96% | 93.5 | 102 | 43.1 | 110 | 129 |  |  | 
Cc1ccc(C(=O)NC2c3ccccc3Oc3ccccc32)cc1 | 26.6 | 78.9 | 48.6 | 80.6 | 64.7 | 48.3 | 50.8% | 31.6 | 46.5 | 55 | 60.5 | 6.21% (active) | 38.9 | 21.7 | 30.3 | 75.6 | 51.3 |  |  | 
C[C@@H](c1ccccc1)[C@@H](C(=O)O)c1ccccc1 | 105 | 99.7 | 98.2 | 105 | 94.7 | 100 | 111% | 104 | 110 | 105 | 101 | 104% |  | 93.4 | 102 |  | 109 | 97.6 |  | 
